Measurements published in PubChem BioAssay (NCI).
Compounds without any hit were thinned out: in the full panel of roughly 83,000, 20% have a hit.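 Cells were grown in 96-well plates and exposed to the test compound at a single concentration for 48 hours; results are reported as percent growth, with values below 10 considered active.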 A number with no mark means an inactive call. Calls of active or inactive are those of the source.

Key:
Experiment in all cases: NCI-60 one-dose screen, 48 h (100 = growth as untreated, 0 = no growth, -100 = all killed)
Conditions in all cases: 10 µM
NCI-H23 lung = system: NCI-H23 lung
NCI-H226 lung = system: NCI-H226 lung
NCI-H322M lung = system: NCI-H322M lung
HOP-62 NSCLC = system: HOP-62 NSCLC
NCI-H460 lung = system: NCI-H460 lung
HOP-92 NSCLC = system: HOP-92 NSCLC
NCI-H522 lung = system: NCI-H522 lung
A549/ATCC NSCLC = system: A549/ATCC NSCLC
786-0 renal = system: 786-0 renal
COLO 205 colon = system: COLO 205 colon

SMILES: N#Cc1c(NC(=O)c2cccc(C(F)(F)F)c2)sc2c1CCC(O)=C2
- growth (NCI-H23 lung): 22.3%
- growth (NCI-H226 lung): 54.7%
- growth (NCI-H322M lung): 49.2%
- growth (HOP-62 NSCLC): 55%
- growth (NCI-H460 lung): 30.3%
- growth (HOP-92 NSCLC): 11.2%
- growth (NCI-H522 lung): 11.2%
- growth (A549/ATCC NSCLC): 35.7%
- growth (786-0 renal): 62.1%
- growth (COLO 205 colon): 90.2%

SMILES: COc1ccccc1[C@H]1C(C(=O)c2ccc(O)cc2)C2(N[C@@H]1c1ccccc1)C(=O)Nc1ccc(Br)cc12 (stereo not given in full)
- growth (NCI-H23 lung): 33.8%
- growth (NCI-H226 lung): 48.1%
- growth (NCI-H322M lung): 55.3%
- growth (HOP-62 NSCLC): 51.3%
- growth (NCI-H460 lung): 20.2%
- growth (HOP-92 NSCLC): 51.8%
- growth (NCI-H522 lung): -7.87% (active)
- growth (A549/ATCC NSCLC): 32.6%
- growth (786-0 renal): 26.9%
- growth (COLO 205 colon): -5.4% (active)

SMILES: COc1ccc(NC(=O)Cn2c(/C=C/c3ccc(N(C)C)cc3)nc3ccccc3c2=O)cc1
- growth (NCI-H23 lung): 49.8%
- growth (NCI-H226 lung): -15.2% (active)
- growth (NCI-H322M lung): 46.4%
- growth (HOP-62 NSCLC): 39.3%
- growth (NCI-H460 lung): 19.5%
- growth (HOP-92 NSCLC): -2.51% (active)
- growth (NCI-H522 lung): 44.1%
- growth (A549/ATCC NSCLC): 15.2%
- growth (786-0 renal): 7.97% (active)
- growth (COLO 205 colon): 47%

SMILES: CC[C@]12C=CCN3CC[C@@]4(c5cc(C#CCNc6ccc(C)c(Nc7nccc(-c8cccnc8)n7)c6)c(OC)cc5N(C)[C@H]4[C@@](O)(C(=O)OC)[C@@H]1OC(C)=O)C32 (stereo not given in full)
- growth (NCI-H23 lung): 56.3%
- growth (NCI-H226 lung): 30.6%
- growth (NCI-H322M lung): 90.8%
- growth (HOP-62 NSCLC): 64.2%
- growth (NCI-H460 lung): 34.1%
- growth (HOP-92 NSCLC): 42.2%
- growth (NCI-H522 lung): 58.5%
- growth (A549/ATCC NSCLC): 36.8%
- growth (786-0 renal): 46.3%
- growth (COLO 205 colon): 31.7%

SMILES: CONC[C@]1(C)C=C2C(=O)[C@](C)(O)C3(CC3)C(C)=C2[C@H]1O
- growth (NCI-H23 lung): -82.6% (active)
- growth (NCI-H226 lung): -26.7% (active)
- growth (NCI-H322M lung): -9.89% (active)
- growth (HOP-62 NSCLC): -21.7% (active)
- growth (NCI-H460 lung): -24.4% (active)
- growth (HOP-92 NSCLC): -16.6% (active)
- growth (NCI-H522 lung): -71.1% (active)
- growth (A549/ATCC NSCLC): 5.7% (active)
- growth (786-0 renal): 5.71% (active)
- growth (COLO 205 colon): -79.1% (active)

SMILES: O=c1oc2ccc(-c3ccc(F)cc3F)cc2c(=O)n1-c1ccc(F)cc1
- growth (NCI-H23 lung): -27.8% (active)
- growth (NCI-H226 lung): -6.57% (active)
- growth (NCI-H322M lung): 1.43% (active)
- growth (HOP-62 NSCLC): -20.9% (active)
- growth (NCI-H460 lung): 2.62% (active)
- growth (HOP-92 NSCLC): -23.8% (active)
- growth (NCI-H522 lung): -7.06% (active)
- growth (A549/ATCC NSCLC): 17.8%
- growth (786-0 renal): 8.17% (active)
- growth (COLO 205 colon): 83.2%

SMILES: CC(=C(c1ccc(OCCN2CCCCC2)cc1)c1ccc(OCCN2CCCCC2)cc1)c1ccccc1
- growth (NCI-H23 lung): 47.2%
- growth (NCI-H226 lung): 82.4%
- growth (NCI-H322M lung): 60.9%
- growth (HOP-62 NSCLC): 10.4%
- growth (NCI-H460 lung): 41.6%
- growth (HOP-92 NSCLC): 8.69% (active)
- growth (NCI-H522 lung): 64.8%
- growth (A549/ATCC NSCLC): 33.3%
- growth (786-0 renal): -35.8% (active)
- growth (COLO 205 colon): -83.9% (active)
